This experiment addresses PAI-1 wild type, active (human, UniProt P05121 24-402). The experiment in a line: branched SELEX with high-throughput sequencing; PAI-1 immobilised on polyclonal anti-PAI-1 antibody; HBS (10 mM HEPES pH 7.4, 140 mM NaCl), 2 mM MgCl2, 2 mM CaCl2, 0.1% BSA; RNA pool 100 nM; PAI-1 captured on antibody-coated wells; 45 min; binding temperature not stated (PAI-1 capture at room temperature); high values mean tight binding.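 Further: Pool frequency after one selection round with this target divided by frequency before selection.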 The conditions noted are these: protein: recombinant; tags: N-terminal His6; structured_RNA; 2'-F pyrimidines.
Chain of PAI-1 wild type, active (P05121 24-402): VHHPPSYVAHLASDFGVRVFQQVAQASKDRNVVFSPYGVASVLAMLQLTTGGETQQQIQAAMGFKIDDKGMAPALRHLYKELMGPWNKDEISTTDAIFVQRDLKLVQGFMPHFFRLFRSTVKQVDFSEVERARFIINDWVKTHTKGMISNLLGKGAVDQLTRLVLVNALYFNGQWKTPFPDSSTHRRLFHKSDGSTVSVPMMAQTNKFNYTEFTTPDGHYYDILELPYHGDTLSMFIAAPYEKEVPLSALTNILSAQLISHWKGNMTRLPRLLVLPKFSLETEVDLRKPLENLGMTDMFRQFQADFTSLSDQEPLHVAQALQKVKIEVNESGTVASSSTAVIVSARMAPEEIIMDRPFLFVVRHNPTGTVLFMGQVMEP
On to “GGGGCCACCAACGACAUUAUGAGCCCUAUCUAUCGACCGAUCAUGUCACGUAGGUUGAUAUAAAUAGUGCCCAUGGAUC”, for which the binding signal is 1.38 enrichment factor.

As for “GGGGCCACCAACGACAUUCCGCUCAUGAUCUGUUAUCAUGAGUGCGUAGUACCGUUGAUAUAAAUAGUGCCCAUGGAUC”, the binding signal came out at 1.08 enrichment factor.

With “GGGGCCACCAACGACAUUGUAGCAUAAUCAACCUGCGACUGUCGUGUGAUAAGGUUGAUAUAAAUAGUGCCCAUGGAUC”, the binding signal was found to be 1.02 enrichment factor.

As to “GGGGCCACCAACGACAUUACGAACUUGUAGGCACGAAUACGCCGACCUCUAAUGUUGAUAUAAAUAGUGCCCAUGGAUC”, the binding signal came to 1.25 enrichment factor.

Consider “GGGGCCACCAACGACAUUUCGACUUGUAGACGAUAUUCGUCGACUCGAAGAGCGUUGAUAUAAAUAGUGCCCAUGGAUC”, for which the binding signal worked out at 0.51 enrichment factor.

For “GGGGCCACCAACGACAUUGACCCGUAGUGUCUUACUACGACUUGUAGAUGUUGUUGAUAUAAAUAGUGCCCAUGGAUC”, the binding signal worked out at 0.5 enrichment factor.

Regarding “GGGGCCACCAACGACAUUGUAGACUUGUCAACGGUCGACUGUCGAUACAUGUGUUGAUAUAAAUAGUGCCCAUGGAUC”, the binding signal came to 0.56 enrichment factor.

On to “GGGGCCACCAACGACAUUCACCACGUAGUGAAACUUUCACGACUAGAAUGUAAGUUGAUAUAAAUAGUGCCCAUGGAUC”, for which the binding signal came out at 0.74 enrichment factor.

Turning to “GGGGCCACCAACGACAUUCAACGUGCACUGUAGCUGUACAAAGCGACCAACGUUGAUAUAAAUAGUGCCCAUGGAUC”, the binding signal worked out at 6.23 enrichment factor.

As for “GGGGCCACCAACGACAUUGCCGUAGUGCAGGGUUGCUUGCAUGAUCAAUUGUUGUUGAUAUAAAUAGUGCCCAUGGAUC”, the binding signal came out at 2.1 enrichment factor.

Turning to “GGGGCCACCAACGACAUUUACGCACCGUAGACUUAAUAGUCGAUUAGUACAUGUUGAUAUAAAUAGUGCCCAUGGAUC”, the binding signal stood at 1.19 enrichment factor.

Consider “GGGGCCACCAACGACAUUUGCGUAAGCAACCUUGGUGUUAUAUUCACCAGAUCGUUGAUAUAAAUAGUGCCCAUGGAUC”, for which the binding signal stood at 0.63 enrichment factor.

Consider “GGGGCCACCAACGACAUUCUGGGCCGUAGGCGAUAUUAGCCGAUCCCAGAAGAGUUGAUAUAAAUAGUGCCCAUGGAUC”, for which the binding signal worked out at 1.43 enrichment factor.

As to “GGGGCCACCAACGACAUUGAACUUGUAGUACCUGUAUUGGGUAUGACCUCAGUGUUGAUAUAAAUAGUGCCCAUGGAUC”, the binding signal was found to be 1.61 enrichment factor.

Turning to “GGGGCCACCAACGACAUUGGUAAUGGUGUGAAUUAACCUUAAGCCUAUUGGUUGUUGAUAUAAAUAGUGCCCAUGGAUC”, the binding signal is 0.22 enrichment factor.

Regarding “GGGGCCACCAACGACAUUGAGCUACGGCUAAGCCGCUAUAGUCUUCAGGAAUCGUUGAUAUAAAUAGUGCCCAUGGAUC”, the binding signal is 0.33 enrichment factor.

As for “GGGGCCACCAACGACAUUUUGUAGGUGUCAACUACCGACCGUCGUUUGCAUUAGUUGAUAUAAAUAGUGCCCAUGGAUC”, the binding signal stood at 1.24 enrichment factor.

For the sequence “GGGGCCACCAACGACAUUGACUAGACAUGAUGUUGCAUGUCACCAUGUAAAAUGUUGAUAUAAAUAGUGCCCAUGGAUC”, the binding signal is 0.92 enrichment factor.

In the case of “GGGGCCACCAACGACAUUGUCGUAGGCAAGUGUACGAAUCUUUGCUGACCAGUGUUGAUAUAAAUAGUGCCCAUGGAUC”, the binding signal amounted to 2.67 enrichment factor.

For “GGGGCCACCAACGACAUUACGUAGCAUGAUGAGUUUCUCGUCGGCGAUCAGUUGUUGAUAUAAAUAGUGCCCAUGGAUC”, the binding signal turned out to be 0.98 enrichment factor.

On to “GGGGCCACCAACGACAUUCUGGCCGUAGGACAAUAGUCCGAUCCAGAUAUAGAGUUGAUAUAAAUAGUGCCCAUGGAUC”, for which the binding signal worked out at 0.54 enrichment factor.

As to “GGGGCCACCAACGACAUUGAGUCUCCUACACGCGUAGGUAAGUUCGUCUCAUUGUUGAUAUAAAUAGUGCCCAUGGAUC”, the binding signal was 3.79 enrichment factor.

As for “GGGGCCACCAACGACAUUCUACGUCGUAGUCGCUUAGCGAUGACCGUUAGAUGUUGAUAUAAAUAGUGCCCAUGGAUC”, the binding signal is 0.74 enrichment factor.

Regarding “GGGGCCACCAACGACAUUAUGCCGUAGGCGCUAGAUGUGCCGAUCAUAAUGCAGUUGAUAUAAAUAGUGCCCAUGGAUC”, the binding signal stood at 0.5 enrichment factor.
